cytoskel mod: alters cytoskeleton assembly in HUVEC cells | HUVEC TNFa F-actin phalloidin imaging, high content | inhibition, % at 2 µM | 0.18% of 91,000 active;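 active means inhibition above the batch mean plus 3 SD and confirmed as a hit by visual image inspection, cut at about 30% in these data, passing the limit was not always enough; inconclusive means above the inhibition threshold but rejected on visual inspection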
HUVEC tox TNFa: toxic to HUVEC cells under TNF alpha stimulation; HUVEC TNFalpha-stimulated, Hoechst cell count, imaging; cell count reduction, % at 2 µM; 0.17% of 93,000 active;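 active means cell count reduction exceeding the screen mean by over 5 SD, scaled to untreated wells per plate, cut at about 78% in these data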;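 further: cells counted after 24 h of TNF alpha exposure following the 1 h pretreatment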
VCAM1 TNFa inh: reduces TNF alpha induced VCAM1 expression in HUVEC. 0.48% of 95,000 active. inhibition, % at 2 µM. AID 802. HUVEC TNFa-induced VCAM-1 immunofluorescence, high-content imaging;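 active means inhibition above the batch mean plus 3 SD, with images confirmed as a hit by eye, cut at about 37% in these data; inconclusive means inhibition above that limit but hit not confirmed in images; inactive means inhibition not above that limit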;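 further: 0% = TNF-stimulated DMSO wells and 100% = unstimulated control wells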
E-sel TNF inh: TNF alpha driven E-selectin expression inhibition; HUVEC TNFa-induced E-selectin immunofluorescence, high content; inhibition, % at 2 µM; 0.71% of 120,000 active; AID 1246;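 active means inhibition above the batch mean plus 3 SD, and confirmed as a hit on visual image review, cut at about 43% in these data; inconclusive means passes the inhibition cutoff but fails visual image review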;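 further: 0% = TNF-stimulated DMSO wells and 100% = unstimulated control wells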
* = called active by the depositor; ? = inconclusive; / = not tested or not shown. Only some compounds are listed: those with a hit (about 1.1% of all), similar ones and a draw of the others.

SMILES | cytoskel mod | HUVEC tox TNFa | VCAM1 TNFa inh | E-sel TNF inh
c1ccc(Nc2nc3ccccc3n3cnnc23)cc1 | / | / | / | 87*
CCOC(=O)C1=C(c2ccccc2)N(C)C(=O)NC1c1ccc(O)c(OC)c1 (centres undefined) | -12 | -13 | 15 | 66*
COC(=O)c1cc(Br)c(=O)n(Cc2ccncc2)c1 | 14 | 6 | 8 | 64*
CCOc1ccc(-c2nnc3n2N=C(c2ccc(OC)cc2)CS3)cc1 | -19 | -24 | 8 | /
CC(=O)n1cc(C(C[N+](=O)[O-])SCCN)c2ccccc21 (centres undefined) | -6 | -14 | 29 | /
COc1ccc(-c2nc(CNS(=O)(=O)c3ccc(OC)c(OC)c3)cs2)cc1 | -7 | -38 | 8 | 58*
O=C1CC(N(Cc2ccc3c(c2)OCO3)C(=O)Nc2ccc(F)cc2)C(=O)N1c1ccccc1 (centres undefined) | 1 | -17 | -5 | -20
O=C(O)C1CCC(N2C(=O)C3CCCCC3C2=O)CC1 (centres undefined) | -49 | 57 | 78* | -12
Cc1ccnc(N(C(=O)c2cccs2)C(=O)c2cccs2)c1 | -3 | 24 | 13 | 12
CC(c1ccco1)N(C(=O)C12CC3CC(CC(C3)C1)C2)c1ccccn1 (centres undefined) | 3 | -10 | 8 | 100*
Cc1cc2cc(CNC(=S)NC3CCCCC3)ccc2n1C | / | / | / | 13
COc1ccc(-c2noc(CCC(N)=O)n2)cc1OC | 12 | 12 | -13 | 80*
O=C(NC1CCCCC1)C(c1cccs1)N(C(=O)c1ccco1)c1ccc2c(c1)OCCO2 (centres undefined) | -28 | 8 | -20 | 60*
Cc1cc(S(=O)(=O)N2CCCC(C(=O)Nc3ccc(C(=O)O)cc3)C2)ccc1Cl (centres undefined) | / | / | / | -30
C=CCN(CC=C)S(=O)(=O)c1ccc(NC(=S)NC(=O)/C=C/c2cccc3ccccc23)cc1 | -12 | 2 | -10 | 68*
CCN(CC)S(=O)(=O)c1cccc(C(=O)NC(Cc2c[nH]c3ccccc23)c2nnc3n2CCC3)c1 (centres undefined) | / | / | / | -21
Cc1sc2c(c1C)c(=O)nc1scc(C)n12 | 8 | -12 | -15 | 8
CC(C)C(OC(=O)c1ccco1)C(=O)NC1CCCCC1 (centres undefined) | -24 | 11 | -6 | -12
N=C(N)SCc1nc2ccccc2c(=O)n1-c1ccccc1 | / | / | / | 61*
CCOC(=O)c1ccc(NS(=O)C23CC4CC(CC(C4)C2)C3)cc1 (centres undefined) | -14 | 40 | 54* | 17
CC1C/C(=C/c2ccccn2)C(=O)/C(=C/c2ccccn2)C1 (centres undefined) | / | / | / | 100*
Cc1cc(C(=O)CN2CCCC(C)C2)c(C)n1-c1ccc(F)cc1 (centres undefined) | / | / | / | -45
CCOC(=O)c1[nH]c(C)c(C(=O)OCC)c1C | -14 | 2 | -9 | /
COc1cc2c(cc1NC(=O)Nc1ccccc1)oc1ccccc12 | 1 | -9 | -8 | 100*
CCOc1ccc2[nH]c(=O)c(CN(CCO)C(=O)c3ccc(F)cc3)cc2c1 | -22 | -8 | -8 | 38
SMILES | cytoskel mod | HUVEC tox TNFa | VCAM1 TNFa inh | E-sel TNF inh
CCC(=O)N1c2ccc(S(=O)(=O)CCC(=O)N3CCn4c3nc3ccccc34)cc2CC1C (centres undefined) | -51 | 84* | 83* | -22
Cc1ccc(C(C)n2cc(C(=O)NCCN3CCN(C)CC3)nn2)cc1 (centres undefined) | 6 | 4 | 7 | 71*
Cc1ccc(Cc2cnc(NC(=O)/C(C#N)=C/c3ccc(-c4ccccc4[N+](=O)[O-])o3)s2)cc1 | -9 | -11 | 12 | 51*
OCCSc1nnc(Nc2ccccc2)s1 | -35 | 78* | 29 | /
CN(C)CCNc1c2c(c(C#N)c3nc4ccccc4n13)CCCC2 | -8 | -34 | 10 | 9
CC(OC(=O)c1ccco1)C(=O)NC1CCCCC1 (centres undefined) | 17 | 7 | -3 | 86*
COc1ccc(CCn2c(SCC(=O)Nc3cc(C)on3)nc3ccccc3c2=O)cc1OC | -24 | 87* | 38 | /
Cc1ccc(-c2cc(C(=O)NCc3ccco3)no2)cc1 | 10 | -19 | -6 | -8
CCc1cc(C(=O)Nc2ccccc2)cs1 | / | / | / | 63*
CC(C)c1ccc2[nH]c(O)c(N=NC(=O)c3cccc(S(=O)(=O)N4CCCCC4)c3)c2c1 | / | / | / | 12
CCOC(=O)c1cc(-c2ccccc2)sc1NC(=S)Nc1cccc(C)n1 | -34 | 4 | 4 | 54*
Cc1ccc(Cl)cc1NC1=C/C(=N\S(=O)(=O)c2cccs2)c2ccccc2C1=O | 9 | 28 | 91* | 29
CC(=O)c1ccc(Nc2ccc(-c3ccccc3C)nn2)cc1 | / | / | / | -29
COc1ccc(C2C(C#N)=C(SCC(=O)Nc3ccc(C)cc3)NC3=C2C(=O)CC(C)(C)C3)cc1 (centres undefined) | 6 | -6 | -7 | 66*
O=C(c1cccn2c(=O)c3cc(Br)ccc3nc12)N1CCN(c2ccccn2)CC1 | / | 16 | -7 | 19
CCCCc1c(O)nc(SCC(=O)Nc2ccc3c(c2)CCC3)[nH]c1=O | / | / | / | 60*
CCOc1ccc(NC(=O)C(C)Oc2ccccc2C(=O)Nc2ccc(C)c(Cl)c2)cc1 (centres undefined) | 4 | 5 | 27 | -84
Fc1ccc(-c2n[nH]c(=S)n2/N=C/c2c[nH]c3ccccc23)cc1 | / | / | / | 61*
COc1ccc2c(c1)SC1=NCCS(=O)(=O)N12 | -20 | 80* | 61 | /
COc1ccccc1C(=O)NNC(=S)NC(=O)c1ccco1 | / | / | / | -1
CCN(CC)c1ccc(NC(=O)CSc2nc3ccccc3c(=O)n2-c2cc(S(=O)(=O)N(C)C)ccc2C)cc1 | / | / | / | -10
O=S1(=O)CCN=C2SC3=C(CCCC3)N21 | 42 | -24 | 12 | 30
CCOc1cc(C(=O)OCC(=O)c2c(C)[nH]c3ccccc23)ccc1OCC(=O)N1CCOCC1 | 50* | 78 | 38 | -11
CNc1nc(Nc2ccc(Br)cc2)nc(N)c1[N+](=O)[O-] | / | / | / | -29
Cc1cc(C)cc(OCCCCCNCCO)c1 | 12 | -2 | 96* | -31
SMILES | cytoskel mod | HUVEC tox TNFa | VCAM1 TNFa inh | E-sel TNF inh
CCCNC(=O)c1ccc(CNc2c(N3CCC(C(=O)OCC)CC3)c(=O)c2=O)cc1 | 24 | 8 | -6 | -22
Cc1noc(C)c1S(=O)(=O)Nc1ccc(C(=O)NC2CCCCC2C)cc1 (centres undefined) | -30 | -11 | 1 | 75*
CCCCCOc1ccccc1C(=O)NCCC(=O)O | -7 | 14 | 12 | -12
O=C(Nc1ccc2c(c1)OCO2)OCc1ccccc1 | -2 | 8 | -14 | 22
Cc1ccc(O)c(NC(=S)NC(=O)c2ccc(-c3ccc(Cl)cc3)o2)c1 | 9 | -10 | 5 | 55*
CC(C)Cn1cnc2c1c(=O)n(CC(=O)Nc1ccc3c(c1)OCO3)c(=O)n2Cc1ccccc1 | -15 | 13 | -1 | 71*
CC(C)Oc1ccccc1C1CC(=O)Nc2cc3c(cc21)OCO3 (centres undefined) | -31 | 47 | 85* | /
COc1ccc(CN2CCN(Cc3csc(C(C)=O)c3)CC2CCO)c(C)c1C (centres undefined) | / | / | / | -36
O=C(COc1ccc(Br)cc1)Nc1ccncc1 | -20 | 1 | 3 | -39
O=C(NNC(=S)Nc1ccc(OC(F)F)cc1)c1cc2c(s1)CCCC2 | / | / | / | 5
CCC(C)NC(=O)c1nc2c(nnn2Cc2ccccc2Cl)c(=O)[nH]1 (centres undefined) | / | / | / | -15
